This passage reports growth inhibition results from PubChem BioAssay (NCI).

The test is described as follows: NCI Yeast Anticancer Drug Screen. Data for the mlh1 strain (AID 171).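 Also: 0% = growth of vehicle-treated control cultures of the same strain.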 The note with it: S. cerevisiae mlh1 strain growth inhibition, hits give high values. How it is done: Growth inhibition of yeast strains with defined genetic alterations is measured as a screen for potential anti-cancer activity. Selected strains with alterations in DNA damage repair or cell cycle control were exposed to compounds and growth inhibition was measured relative to vehicle treated controls. The strain used in this assay is mlh1

About 79,000 compounds went through this panel and 15% of them were active in at least one assay; those are over-represented in the sample as a whole. A number with no mark means an inactive call. Calls of active or inactive are those of the source. Rule as the data show it: active = growth inhibition above about 70%; inactive = the rest.

Regarding `O=C(c1c(F)c(F)c(F)c(F)c1F)c1c(F)c(F)c(F)c(F)c1F`, the growth inhibition reads like this: (at 1.2 µM) 16%; (at 3.7 µM) 56%; (at 11.0 µM) 97% (active); (at 33.0 µM) 98% (active); (at 100.0 µM) 97% (active).

As for `Cc1ccc(Nc2n[nH]c(=S)s2)cc1C`, the growth inhibition is -34% (at 1.2 µM); -21% (at 3.7 µM); -15% (at 11.0 µM); 28% (at 33.0 µM); 83% (active) (at 100.0 µM).

As to `Cc1cc(N(CCOS(C)(=O)=O)CCOS(C)(=O)=O)ccc1C=O`, the growth inhibition is, setting by setting: (at 1.2 µM) 14%; (at 3.7 µM) 28%; (at 11.0 µM) 24%; (at 33.0 µM) 52%; (at 100.0 µM) 60%.

Consider `CC(O)CN1C(=O)c2cccc3cc([N+](=O)[O-])cc(c23)C1=O` (stereo not given), for which the growth inhibition was 5% (at 1.2 µM); 4% (at 3.7 µM); 14% (at 11.0 µM); 50% (at 33.0 µM); 47% (at 100.0 µM).

As for `CC[N+]1(C)CCC(O)(/C=C/c2ccc(Cl)c(Cl)c2)C(C(=O)/C=C/c2ccc(Cl)c(Cl)c2)C1` (stereo not given), the growth inhibition is, setting by setting: (at 1.2 µM) 6%; (at 3.7 µM) 45%; (at 11.0 µM) 99% (active); (at 33.0 µM) 99% (active); (at 100.0 µM) 99% (active).

Take `O=c1oc(C(C(F)(F)F)C(F)(F)F)nc2ccccc12`: the growth inhibition is, setting by setting: (at 1.2 µM) 16%; (at 3.7 µM) 12%; (at 11.0 µM) 17%; (at 33.0 µM) 20%; (at 100.0 µM) 32%.

Consider `CC(C)OC(CCC#N)c1ccc(Cl)cc1` (stereo not given), for which the growth inhibition was -23% (at 1.2 µM); -15% (at 3.7 µM); -16% (at 11.0 µM); 6% (at 33.0 µM); 11% (at 100.0 µM).

As to `C[Si](C)(C)Cc1ccccc1C(=O)O`, the growth inhibition (at 1.2 µM) is 3%; the growth inhibition (at 3.7 µM) is 12%; the growth inhibition (at 11.0 µM) is 3%; the growth inhibition (at 33.0 µM) is 42%; the growth inhibition (at 100.0 µM) was 99% (active).
